These results are taken from PubChem BioAssay (NCI).

This is part of a sample that, as a whole, favours compounds with a hit. Of some 83,000 tested, about 20% had one in any assay.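 The test compound was applied at a single concentration to cells in 96-well plates for 48 hours, and percent growth was recorded.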 Unmarked numbers belong to inactive results. The source made the active and inactive calls. How the source made its calls: active means growth percent below 10; inactive means the rest.

Test systems include DU-145 prostate; MALME-3M melanoma; MDA-MB-231 breast; RXF 393 renal; SF-268 CNS; SF-539 CNS; UACC-257 melanoma; M14 melanoma; HCT-15 colon; HT29 colon; SNB-75 CNS; SNB-19 CNS; U251 CNS; PC-3 prostate; SK-MEL-5 melanoma; UACC-62 melanoma; LOX IMVI melanoma; SK-MEL-28 melanoma; K-562 leukemia; SF-295 CNS.
What all share (test): NCI-60 one-dose screen, 48 h (100 = growth as untreated, 0 = no growth, -100 = all killed)
Conditions in all cases: 10 µM unless noted

For the compound `COc1ccc(/C(=C\c2ccc3c(c2)OCO3)C(=O)Nc2nc3ccccc3s2)cc1`, the growth is 102% in the assay with DU-145 prostate; 95.3% in the assay on MALME-3M melanoma; 102% in the assay on MDA-MB-231 breast; 118% in the assay with RXF 393 renal; 96% in the assay on SF-268 CNS; 104% in the assay on SF-539 CNS. Further, the growth in the assay with UACC-257 melanoma was 99.7%; with M14 melanoma, 107%; with HCT-15 colon it was 93.2%; in the assay on HT29 colon it was 94.6%; with SNB-75 CNS, 103%; in the assay with SNB-19 CNS, 109%. Further, the growth with U251 CNS is 101%; in the assay on PC-3 prostate, 106%; with SK-MEL-5 melanoma it was 98.9%; in the assay with UACC-62 melanoma, 102%; with LOX IMVI melanoma, 100%; in the assay with SK-MEL-28 melanoma it was 104%.
For `O=C(/C=C/c1cc([N+](=O)[O-])ccc1Cl)c1ccccc1`, the growth with K-562 leukemia is 24.4%; with MALME-3M melanoma, 102%; with MDA-MB-231 breast, 85.9%; in the assay on RXF 393 renal it was 97.8%; with SF-268 CNS, 94.8%; with SF-295 CNS it was 95.9%. The growth in the assay with SF-539 CNS is 107%; with UACC-257 melanoma it was 104%; in the assay with M14 melanoma, 94.1%; in the assay on HCT-15 colon, 110%; in the assay with HT29 colon it was 14.3%; in the assay with SNB-75 CNS, 67.7%. The growth was 87.8% with SNB-19 CNS; 46% in the assay with U251 CNS; 85.4% in the assay on PC-3 prostate; 87.3% in the assay with SK-MEL-5 melanoma; 70.5% with UACC-62 melanoma; -18.9% (active) in the assay with LOX IMVI melanoma. For the same compound, the growth in the assay with SK-MEL-28 melanoma was 104%.
On to `CCOc1cccc(/C=N/NC(=O)c2ccc(Nc3ccnc(C(F)(F)F)c3)cc2)c1O`, for which the growth is 29.8% in the assay with DU-145 prostate; 19.9% in the assay with MALME-3M melanoma; 27.4% in the assay with MDA-MB-231 breast; 22% with RXF 393 renal; 22.7% with SF-268 CNS; 8.46% (active) in the assay on SF-295 CNS. In addition, the growth was 0.3% (active) in the assay with SF-539 CNS; 12.4% in the assay with UACC-257 melanoma; -20.3% (active) with M14 melanoma; 19.1% in the assay with HCT-15 colon; 49.3% in the assay on HT29 colon; 20.6% in the assay on SNB-75 CNS. Also, the growth was 20% in the assay on SNB-19 CNS; 15.9% in the assay on U251 CNS; 50.8% in the assay on PC-3 prostate; -54.3% (active) with SK-MEL-5 melanoma; -6.19% (active) in the assay with UACC-62 melanoma; 2.5% (active) in the assay on LOX IMVI melanoma. The growth with SK-MEL-28 melanoma is 19.2%.
For the compound `CCOc1cccc(/C=N/NC(=O)Cc2ccc(Nc3ccnc(C(F)(F)F)c3)cc2)c1O`, the growth in the assay on DU-145 prostate was 33.2%; in the assay on MALME-3M melanoma it was 34.3%; in the assay on MDA-MB-231 breast, 26.8%; with RXF 393 renal, 51.1%; in the assay on SF-268 CNS it was 18.2%; with SF-295 CNS, 47.9%. Besides, the growth in the assay on SF-539 CNS was 17.4%; in the assay on UACC-257 melanoma, 21.9%; in the assay on M14 melanoma, 3.19% (active); with HCT-15 colon, 17.3%; with HT29 colon, 85%; in the assay with SNB-75 CNS, 39.4%. Further, the growth with SNB-19 CNS was 28%; with U251 CNS, 20.6%; in the assay on PC-3 prostate, 50%; with SK-MEL-5 melanoma, -36% (active); with UACC-62 melanoma it was -5.55% (active); in the assay on LOX IMVI melanoma, 2.43% (active). In the assay on SK-MEL-28 melanoma, the growth was 60.6%.
For `CCCCCCCCCCC(C(O)c1ccccc1)N1CCCCC1` (centres undefined), the growth in the assay on DU-145 prostate was 64.5%; in the assay on K-562 leukemia, 3.31% (active); in the assay with MDA-MB-231 breast, 9.66% (active); with RXF 393 renal, -22.3% (active); in the assay on SF-268 CNS, 68.4%; with SF-539 CNS, 27.3%. Moreover, the growth in the assay on UACC-257 melanoma was -1.19% (active); with M14 melanoma it was -63.8% (active); in the assay on HCT-15 colon, 16.8%; in the assay on HT29 colon it was -10.5% (active); in the assay with SNB-75 CNS it was 63.1%; in the assay on SNB-19 CNS, 43.7%. The growth with U251 CNS is 28%; with PC-3 prostate it was 25.7%; with SK-MEL-5 melanoma, -94.3% (active); in the assay with UACC-62 melanoma it was -9.77% (active); with LOX IMVI melanoma, -30.5% (active); in the assay on SK-MEL-28 melanoma, -15.9% (active).
As to `CN=C1C=C/C(=N/N=c2/ccn(O)cc2C)C=C1C`, the growth in the assay with DU-145 prostate is 104%; in the assay on K-562 leukemia, 115%; in the assay on MDA-MB-231 breast, 86.4%; in the assay with RXF 393 renal, 96.8%; with SF-268 CNS, 102%; with SF-539 CNS, 90.2%. The growth with UACC-257 melanoma was 98.5%; with M14 melanoma it was 101%; with HCT-15 colon it was 97.2%; in the assay with HT29 colon it was 99.5%; in the assay with SNB-75 CNS, 84.4%; in the assay with SNB-19 CNS, 101%. Further, the growth in the assay on U251 CNS was 102%; with PC-3 prostate, 95.2%; in the assay with SK-MEL-5 melanoma, 97.8%; in the assay with UACC-62 melanoma, 89%; in the assay on LOX IMVI melanoma, 95.4%; in the assay with SK-MEL-28 melanoma, 120%.
In the case of `O=C(O)c1ccccc1N=Cc1ccccc1`, the growth in the assay on DU-145 prostate is 108%; in the assay with K-562 leukemia, 99.2%; in the assay with MDA-MB-231 breast, 109%; in the assay with RXF 393 renal, 132%; in the assay with SF-268 CNS, 109%; in the assay with SF-539 CNS, 101%. Also, the growth in the assay on UACC-257 melanoma is 113%; in the assay with M14 melanoma, 109%; in the assay with HCT-15 colon it was 111%; in the assay with HT29 colon, 108%; with SNB-75 CNS, 119%; in the assay on SNB-19 CNS, 112%. Besides, the growth with U251 CNS is 106%; in the assay with PC-3 prostate, 87.6%; in the assay with SK-MEL-5 melanoma, 116%; in the assay with UACC-62 melanoma, 119%; in the assay on LOX IMVI melanoma, 92.6%; with SK-MEL-28 melanoma, 129%.
As for `Cc1nc2n[nH]c(N)c2nc1C`, the growth was 119% in the assay with DU-145 prostate; 105% in the assay on MALME-3M melanoma; 120% in the assay on MDA-MB-231 breast; 119% in the assay with RXF 393 renal; 105% in the assay with SF-295 CNS; 103% with SF-539 CNS. Further, the growth with UACC-257 melanoma was 96.8%; in the assay on M14 melanoma, 125%; in the assay with HCT-15 colon, 103%; with HT29 colon, 93.6%; in the assay on SNB-75 CNS it was 93.1%; in the assay on SNB-19 CNS it was 103%. Also, the growth with U251 CNS is 107%; with SK-MEL-5 melanoma, 96.6%; in the assay with UACC-62 melanoma it was 106%; with LOX IMVI melanoma, 98.9%; in the assay on SK-MEL-28 melanoma, 105%.
As to `CCN(CC)CCNc1c(C)cc(CO)c(Cl)c1C`, the growth was 120% in the assay with DU-145 prostate; 115% with K-562 leukemia; 104% in the assay with MDA-MB-231 breast; 119% in the assay on RXF 393 renal; 104% with SF-295 CNS; 103% in the assay with SF-539 CNS. Also, the growth with UACC-257 melanoma is 96.7%; in the assay with M14 melanoma, 110%; with HCT-15 colon, 106%; with HT29 colon, 97%; with SNB-75 CNS, 90.2%; with SNB-19 CNS, 92.8%. Further, the growth in the assay on U251 CNS is 105%; in the assay with PC-3 prostate it was 97.9%; in the assay on SK-MEL-5 melanoma, 106%; in the assay with UACC-62 melanoma it was 102%; with LOX IMVI melanoma, 98.8%; with SK-MEL-28 melanoma, 104%.
